Compound activity: PubChem, National Center for Advancing Translational Sciences (NCATS)
IL1B secr inh: inhibitors of inflammasome signaling (IL-1 beta secretion). THP-1 LPS/ATP IL-1B secretion, AlphaLISA, 16 h; stronger effect = lower value. activity change, % at 57.5 µM. 360,000 compounds, 4.7% hits. AID 743279; in the data active = activity change below about -50%; inconclusive = mostly about -30% to -49%; also: % is scaled to controls: 0 for no effect and ±100 for the full control effect
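Secreted IL-1B measured by AlphaLISA bead assay after 16 h compound exposure of THP-1 cells; compounds (final up to 57.5 uM) added 1 h before LPS (250 ng/mL) and ATP (1.25 mM) stimulation; lower signal means less secretion.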
DT40 TDP1 no CPT: qHTS for Inhibitors of human tyrosyl-DNA phosphodiesterase 1 (TDP1): qHTS in cells in absence of CPT; AID 686978, 2013; DT40 Tdp1-/- hTDP1 cells, no CPT, ATP luminescence, 48 h; Potency, µM (series often up to 46.2 µM), for inactives: at the highest dose activity change, negative = growth inhibition, actives largely listed as inhibitors; 420,000 compounds, 15% hits; also: potency is read from the fitted curve at half-maximal effect; % is scaled to controls: 0 for no effect and ±100 for the full control effect; nearly all actives have a fitted effect of over 55% in size
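Growth of hTDP1-complemented DT40 Tdp1-knockout cells is measured by ATP luminescence after at least 48 hr compound exposure at 37 °C, with DMSO substituting for the 20 nM CPT used in the parallel screen.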
TGFb inhibitor: blocks TGF-b signaling; HepG2 CAGA-GFP TGF-b/SMAD3 reporter, GFP fluorescence, 18 h; TGF-beta stimulated, 500 pg/mL final; Potency, µM (doses to about 46.1 µM), for the others: at the top dose activity, negative = inhibition, actives largely listed as inhibitors; 410,000 compounds, 1.2% hits; AID 588855; also: potency is read from the fitted curve at half-maximal effect; % is scaled to controls: 0 for no effect and ±100 for the full control effect; nearly all actives have a fitted effect of over 65% in size
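Smad-responsive CAGA-GFP expression was quantified in HEPG2 cells exposed to compounds and 500 pg/mL final TGF-beta for 18 h at 37 degrees C; unstimulated wells defined full inhibition.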
HepG2 tox: HepG2 cytotoxicity, counter-screen for TGF-b inhibitors. HepG2 CAGA-GFP viability, ATP luminescence, 18 h. Potency, µM (highest dose often 46.1 µM), inactives show at the highest dose activity change, negative = cytotoxicity, most hits filed as cytotoxic. AID 588856. 410,000 compounds, 0.76% hits; also: potency is read from the fitted curve at half-maximal effect
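CellTiter-Glo luminescence gave cytotoxicity after 18 hours at 37 degrees C. The cells were HepG2 CAGA-GFP in 1% FBS DMEM, stimulated with 500 pg/mL TGF-beta after compound addition. %Activity was normalised to no-cell wells (complete cell-killing) and DMSO (no toxicity), and curves were fitted and classified.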
ASM inhibitor: blocks human secretory acid sphingomyelinase | P17405 | placental ASM, HMU-PC fluorogenic substrate, 60 min | Potency, µM (highest dose often 57.5 µM), without a hit: at the top dose activity change, negative = inhibition, usual class: inhibitors | 340,000 compounds, 0.006% hits | AID 504937; also: potency is read from the fitted curve at half-maximal effect
Target sequence (P17405 47-631 limits assumed): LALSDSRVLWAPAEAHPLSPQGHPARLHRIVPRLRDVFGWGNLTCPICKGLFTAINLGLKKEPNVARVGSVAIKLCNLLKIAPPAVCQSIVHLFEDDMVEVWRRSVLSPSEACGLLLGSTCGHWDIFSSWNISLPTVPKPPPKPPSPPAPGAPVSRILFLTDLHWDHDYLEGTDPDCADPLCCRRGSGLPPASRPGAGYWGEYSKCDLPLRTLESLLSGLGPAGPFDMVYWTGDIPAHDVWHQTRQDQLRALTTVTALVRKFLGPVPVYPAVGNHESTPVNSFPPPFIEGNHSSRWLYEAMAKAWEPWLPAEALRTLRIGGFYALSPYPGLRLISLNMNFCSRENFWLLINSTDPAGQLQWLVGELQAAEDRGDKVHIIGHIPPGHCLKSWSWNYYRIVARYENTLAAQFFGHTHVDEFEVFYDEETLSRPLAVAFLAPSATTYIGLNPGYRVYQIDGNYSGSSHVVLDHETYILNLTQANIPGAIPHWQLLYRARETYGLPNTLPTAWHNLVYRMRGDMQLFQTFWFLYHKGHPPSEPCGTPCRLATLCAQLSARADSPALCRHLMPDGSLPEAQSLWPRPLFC
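HMU-PC0 cleavage (9 uM final) by human placental ASM, 60 min at 37 °C following 10 min compound exposure at RT; stopped at pH 10, fluorescence Ex 386/Em 447 nm.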
DT40 TDP1 CPT: DT40-hTDP1 cell growth loss with CPT | chicken DT40 Tdp1-/-;hTDP1 cells + 20 nM CPT, ATP luminescence, 48 h | Potency, µM (titrated, usually from 46.2 µM), inactives show at the top dose activity change, negative = growth inhibition, actives largely listed as inhibitors | 420,000 compounds, 12% hits; also: potency is read from the fitted curve at half-maximal effect; % is scaled to controls: 0 for no effect and ±100 for the full control effect; nearly all actives have a fitted effect of over 55% in size
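Chicken DT40 Tdp1-/- cells complemented with human TDP1, 400 cells/well, exposed to compounds plus 20 nM camptothecin for at least 48 h at 37 C; viability read as ATP content by CellTiter-Glo luminescence.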
Numbers without * were called inactive; ? = inconclusive; . = not tested or not shown; [ ] = remark or other dose. Most compounds without a hit are left out; they make up all but 19% or so of the library. Unless noted, calls follow the shape of the dose curve; as a rule, active = well fitted curve in the direction sought with a large enough effect; inconclusive = small, poorly fitted or top-dose-only effect, or another doubt; inactive = no such curve, though single readings can be large; an effect the other way counts as inactive or inconclusive.

SMILES | IL1B secr inh | DT40 TDP1 no CPT | TGFb inhibitor | HepG2 tox | ASM inhibitor | DT40 TDP1 CPT
Cc1cc(C)nc(/N=C(\N)Nc2ccc3c(c2)OCCO3)n1 | -78* | ? | -11% | -21% | 2% | 21µM*
CCc1ccccc1N(CC)C(=O)c1cn(CC)c(=O)c2cc(OC)c(OC)cc12 | -8 | 21µM* | 5% | -6% | -1% | ?
O=C(NCCCN1CCCC1=O)c1ccc(S(=O)(=O)Nc2cccc(C(F)(F)F)c2)cc1 | 28 | 21µM* | 0% | 1% | -5% | ?
Cc1ccccc1NC(=S)N(CCCN1CCC(C)CC1)Cc1ccco1 | -8 | ? | 7% | -7% | 0% | 2%
Cc1oc(-c2ccc(Cl)cc2)nc1CN1CCC(C(=O)N2CCN(Cc3ccccc3)CC2)CC1 | -60* | ? | -23% | -25% | 1% | ?
O=c1c(S(=O)(=O)c2ccccc2)cn(Cc2ccc(F)cc2)c2cc(N3CCOCC3)c(F)cc12 | . | 15µM* | 2% | 7% | . | 21µM*
COc1ccc(NC(=O)C/C(C)=N/NC(=O)C2CCCCC2)c([N+](=O)[O-])c1 | 5 | -3% | 2% | 5% | -3% | 2%
COc1ccc(S(=O)(=O)N(CC(=O)Nc2cccc(C(F)(F)F)c2)c2ccc(C)cc2)cc1 | . | 23µM* | 0% | -35% | . | ?
COCCN=c1scc(-c2cc(OC)ccc2OC)n1/N=C/c1c[nH]c2ccccc12 | -50* | ? | ? | -35% | -10% | ?
CC(C)CCN1C(=O)c2ccc(C(=O)Nc3ccc(Br)cc3C(=O)O)cc2C1=O | 12 | 0% | -1% | -15% | 16% | -1%
CC(=O)Oc1cc2c(c3ccccc13)CCC2=O | -12 | ? | -7% | -3% | 0% | 30%
Cc1ccc(S(=O)(=O)N2CCCCC2CCNC(=O)C(=O)NCc2ccco2)cc1 (stereo unspecified) | -17 | 7.3µM* | 1% | 11% | 1% | 13µM*
COc1cc(=O)n2c(c1C(=O)NC(C)c1ccco1)CCN(Cc1ccccc1C(F)(F)F)CC2 (stereo unspecified) | . | ? | . | . | . | -4%
COc1cccc(-n2ccnc2SCC(=O)Nc2ccc(Cl)c(Cl)c2)c1 | . | ? | -21% | 1% | . | -26%
CCc1cccc(C)c1NC(=O)CCS(=O)(=O)c1ccc2c(c1)oc(=O)n2C | . | 15µM* | -30% | -7% | . | ?
COc1cccc(-c2nc(NC(C)(C)C)c3ccccc3n2)c1O | -51* | 21µM* | -52% | -19% | ? | ?
COc1cccc(CNC(=O)c2cc3c(C)nc4ccccc4c3o2)c1 | -14 | 18µM* | ? | -19% | -8% | 23µM*
C[C@@H]1CN[C@H](CCO)/C1=C\c1ccccc1 | 10 | -28% | 2% | 1% | -1% | -4%
CCOC(=O)N1CCN(c2c(N3CC=C(c4ccccc4)CC3)c(=O)c2=O)CC1 | -4 | 16µM* | 0% | -15% | 2% | 21µM*
CCOC(=O)c1sc(NC(=O)CCN2CCCCCC2)c(C(=O)OCC)c1C | -99* | ? | ? | 18µM* | -5% | ?
CC(C)(C)OC(=O)NCCCC[C@H](NC(=O)c1nc[nH]c1C(=O)NCC(=O)OCc1ccccc1)C(=O)OC(C)(C)C | -1 | ? | 0% | -5% | -9% | 15µM*
CCCn1c(=O)c2ccccc2n2c(SCCOc3ccc(OC)cc3)nnc12 | -4 | ? | 20% | 5% | 3% | ?
C=CC(=O)N1C/C=C\C(c2ccc(OC)cc2)N(Cc2ccc(F)cc2)C(=O)C1 (stereo unspecified) | -61* | -21% | -19% | 14% | 2% | ?
CCCCCN1N=C(C)CC1=O | 29 | 1% | ? | -13% | 4% | 19%
O=S(=O)(c1ccc(SCc2cccc(Cl)c2)nc1)N1CCCC1 | 7 | -19% | ? | -6% | -3% | -22%
SMILES | IL1B secr inh | DT40 TDP1 no CPT | TGFb inhibitor | HepG2 tox | ASM inhibitor | DT40 TDP1 CPT
CCN1CCN(CC(=O)N2CCCC(C(=O)c3ccc(Oc4ccccc4)cc3)C2)CC1 (stereo unspecified) | -14 | ? | 13% | 2% | -1% | ?
Cc1nc2c(OCc3ccc(C#N)cc3)cccn2c1N(C)C(=O)CCC1CCCC1 | -55* | ? | ? | -21% | . | ?
CCCCCC(=O)Nc1ccc(N2CCN(C(=O)c3ccccc3)CC2)cc1 | -13 | ? | -7% | -3% | -1% | -10%
Cc1c(C(=O)N2CCCCCC2)c(S(=O)(=O)Nc2ccc(OC(F)(F)F)cc2)c(C)n1C | . | 16µM* | ? | -4% | . | 23µM*
COc1cccc(CNC(=O)CCC2CCCN(C(=O)c3ccccc3N(C)C)C2)c1 (stereo unspecified) | 1 | ? | 0% | -14% | 1% | ?
Cc1cn([C@H]2C[C@H](O)[C@@H](CNC/C=C/c3ccccc3[N+](=O)[O-])O2)c(=O)[nH]c1=O | -12 | ? | -10% | -13% | . | -7%
CCOc1ccc(-c2nonc2NC(=O)COc2ccc(C)c(C)c2)cc1OCC | . | -17% | 8% | -13% | . | -25%
COC(=O)/C(=N/Nc1ccc(C)cc1)N1CCCc2ccccc21 | ? | ? | -14% | 2% | -7% | 12µM*
O/N=C(/c1ccccc1)c1cc2cc(Br)cc(Br)c2o1 | -85* | ? | -28% | -25% | -3% | -18%
CCCNC(=O)C1(C)CCCN(Cc2ccc(-c3ccccn3)cc2)C1 (stereo unspecified) | -14 | 13µM* | -4% | -7% | . | 16µM*
O=C(NC1CCCC1)C(c1ccc(F)cc1)N(Cc1ccccc1Cl)C(=O)CCl (stereo unspecified) | -91* | 3.3µM* | -27% | -27% | 0% | 5.8µM*
COc1ccccc1-c1ccnc(-n2ncc(C(=O)NCCc3ccccn3)c2C)n1 | . | ? | . | . | . | -2%[9.04 µM]
